# Results published in PubChem BioAssay (Tox21).
# Several values for one entry are separate records, joined by “and”; a condition that tells them apart may be missing. Identical values can stand only once. Records with an inconclusive call do not appear. Entries that show only a call come without a potency. A structure can be active in one record and inactive in another. Activity calls are given as the source filed them. Calls follow the shape of the dose curve; as a rule, active = well fitted curve in the direction sought with a large enough effect in the repeat runs; inconclusive = weak or mixed curves; inactive = no such curve, though single readings can be large; an effect the other way counts as inactive or inconclusive.
# Experiments:
# [1] = Caspase-3/7 induction in HepG2 cells by small molecules, qHTS assay (AID 1346978); also: nearly all actives have a fitted effect of over 15% in size; also: potency is read from the fitted curve at half-maximal effect
# Outline: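 Wild-type HepG2 cells, 2,000/well, settled 5 hr at 37 C and 5% CO2, then compound-treated for 17 hr; caspase-3/7 activity read by luminescent Caspase-Glo 3/7 after 30 min at room temperature.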
# [2] = Caspase-3/7 induction in CHO-K1 cells by small molecules, qHTS cell viability counter screen (AID 1346979); also: nearly all actives have a fitted effect of over 35% in size; also: potency is read from the fitted curve at half-maximal effect
# Outline: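 Cells (CHO-K1, wild type) are plated at 1,500 per well and incubated 5hr. Test compounds in DMSO are then pinned in, followed by 16hr at 37C and 5% CO2. Viability is read by CellTiter-Fluor fluorescence after 1hr.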
# [3] = Caspase-3/7 induction in CHO-K1 cells by small molecules, qHTS assay (AID 1346980); also: nearly all actives have a fitted effect of over 15% in size; also: potency is read from the fitted curve at half-maximal effect
# Outline: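 Wild-type CHO-K1 cells exposed to compounds for 17hr at 37 C, 5% CO2. Caspase-3/7 activity then measured by Caspase-Glo 3/7 luminescence after 30min at room temperature.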
# [4] = molecular target: Nuclear receptor subfamily 1 group I member 2 (Homo sapiens) (UniProt O75469); test: Human pregnane X receptor (PXR) small molecule agonists, qHTS assay (AID 1346982); also: nearly all actives have a fitted effect of over 35% in size; also: potency is read from the fitted curve at half-maximal effect
# Outline: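 Luciferase signal from ONE-Glo (30 min, room temperature) measured activation of hPXR-driven CYP3A4 reporter expression in PXR-Luc HepG2 cells treated with compounds for 24 hr at 37 C.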
# [5] = molecular target: Cytochrome P450 2D6 (Homo sapiens) (UniProt P10635); test: Cytochrome P450 Family 2 Subfamily D Member 6 (CYP2D6) small molecule antagonists: luciferase reporter qHTS assay (AID 1671196); also: nearly all actives have a fitted effect of over 50% in size; also: potency is read from the fitted curve at half-maximal effect
# Outline: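 Read-out is luminescence from luciferin formed by CYP2D6 turnover of a proluciferin substrate, recorded as relative luminescence units. Reactions ran 1 h at room temperature after NADPH regeneration solution was added.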
# [6] = molecular target: Cytochrome P450 2C19 (Homo sapiens) (UniProt P33261); test: Cytochrome P450 Family 2 Subfamily C Member 19 (CYP2C19) small molecule antagonists: luciferase reporter qHTS assay (AID 1671197); also: nearly all actives have a fitted effect of over 65% in size; also: potency is read from the fitted curve at half-maximal effect
# Outline: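 Luminescent readout of CYP2C19 activity: luciferin product detected 20 min after adding detection reagent. Before that, compound and enzyme-substrate mix preincubated 10 min at room temperature; NADPH-regenerating system started a 1 h, 37C reaction. Ketoconazole as positive control.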
# [7] = molecular target: Cytochrome P450 2C9 (Homo sapiens) (UniProt P11712); test: Cytochrome P450 Family 2 Subfamily C Member 9 (CYP2C9) small molecule antagonists: luciferase reporter qHTS assay (AID 1671198); also: nearly all actives have a fitted effect of over 50% in size; also: potency is read from the fitted curve at half-maximal effect
# Outline: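 P450-Glo proluciferin substrate with CYP2C9 enzyme; 10 min RT preincubation, then NADPH regeneration 1 h at 37C; luciferin detection reagent 20 min RT, luminescence in relative luminescence units.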
# [8] = molecular target: Cytochrome P450 1A2 (Homo sapiens) (UniProt P05177); test: Cytochrome P450 Family 1 Subfamily A Member 2 (CYP1A2) small molecule antagonists: luciferase reporter qHTS assay (AID 1671199); also: nearly all actives have a fitted effect of over 50% in size; also: potency is read from the fitted curve at half-maximal effect
# Outline: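 P450-Glo CYP1A2, 1536-well qHTS: enzyme/proluciferin substrate + cpd (DMSO), 10 min RT; NADPH regen, 1 h RT; detection reagent, 20 min; luminescence, RLU.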
# [9] = molecular target: Voltage-gated inwardly rectifying potassium channel KCNH2 (Homo sapiens) (UniProt Q12809); test: Human Ether-a-go-go-Related Gene (hERG) channel small molecule antagonists: fluorescence cell-based qHTS assay (AID 1671200); also: nearly all actives have a fitted effect of over 50% in size; also: potency is read from the fitted curve at half-maximal effect
# Outline: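 Channel function was assessed by thallium flux. Cells seeded the previous day and kept at 37 C took up FluxOR II dye over 1 h in the dark at room temperature, then sat another 10 min before stimulation.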
# [10] = molecular target: Nuclear receptor subfamily 1 group I member 2 (Rattus norvegicus) (UniProt Q9R1A7); test: Rat pregnane X receptor (rPXR) activation by small molecules, qHTS assay (AID 1346983); conditions: rPXR luciferase reporter cells, One-Glo luminescence, 24 h; stronger effect = higher value; also: nearly all actives have a fitted effect of over 20% in size
# Outline: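 Cell-based rPXR activation assay: rPXR cells, 2,000 per well, rested 5hr at 37 C, then exposed to compounds in DMSO for 24 hr at 37 C. Luciferase activity read by One-Glo luminescence after 30 min at room temperature.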
# [11] = molecular target: Nuclear receptor subfamily 1 group I member 2 (Homo sapiens) (UniProt O75469); test: CYP3A4 induction through human pregnane X receptor (PXR) by small molecules, qHTS assay (AID 1346984); also: nearly all actives have a fitted effect of over 40% in size
# Outline: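 Luminescence readout: luciferase signal after One-Glo (30 min, room temperature), following 3 h at 37C with 3uM final Luciferin-IPA P450 substrate. Cells were DPX-2 (HepG2, PXR/CYP3A4-luc co-transfected) dosed for 24 h.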
# [12] = molecular target: Nuclear receptor subfamily 1 group I member 2 (Homo sapiens) (UniProt O75469); test: Human pregnane X receptor (PXR) activation by small molecules, qHTS assay (AID 1346985); also: nearly all actives have a fitted effect of over 40% in size; also: potency is read from the fitted curve at half-maximal effect
# Outline: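 DPX-2 cells (HepG2 co-transfected with a PXR response element and a CYP3A4-promoter luciferase construct) were seeded at 2,000 per well, rested 5 hr at 37C, then exposed to DMSO-dissolved compounds for 24 hr. Activation was read as luciferase luminescence.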
# [13] = molecular target: Cytochrome P450 3A4 (Homo sapiens) (UniProt P08684); test: Cytochrome P450 Family 3 Subfamily A Member 4 (CYP3A4) small molecule antagonists: luciferase reporter qHTS assay (AID 1671201); also: nearly all actives have a fitted effect of over 50% in size; also: potency is read from the fitted curve at half-maximal effect
# Outline: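 Compounds in DMSO were pin-transferred onto CYP3A4 enzyme-substrate mix and held 10 min at room temperature. NADPH regenerating solution started the reaction for 1 h; luciferin detection reagent stopped it, and luminescence was read after 20 min.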
# [14] = Caspase-3/7 induction in HepG2 cells by small molecules, qHTS cell viability counter screen (AID 1346981); also: nearly all actives have a fitted effect of over 30% in size; also: potency is read from the fitted curve at half-maximal effect
# Outline: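 HepG2, WT, 2,000 cells/well; 5 hr pre-incubation 37 C/5% CO2; compound pin-transferred from DMSO; 16 hr exposure; CellTiter-Fluor, 1 hr; fluorescence read.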
# Chain of Nuclear receptor subfamily 1 group I member 2 (Rattus norvegicus) (Q9R1A7 whole entry, looked up): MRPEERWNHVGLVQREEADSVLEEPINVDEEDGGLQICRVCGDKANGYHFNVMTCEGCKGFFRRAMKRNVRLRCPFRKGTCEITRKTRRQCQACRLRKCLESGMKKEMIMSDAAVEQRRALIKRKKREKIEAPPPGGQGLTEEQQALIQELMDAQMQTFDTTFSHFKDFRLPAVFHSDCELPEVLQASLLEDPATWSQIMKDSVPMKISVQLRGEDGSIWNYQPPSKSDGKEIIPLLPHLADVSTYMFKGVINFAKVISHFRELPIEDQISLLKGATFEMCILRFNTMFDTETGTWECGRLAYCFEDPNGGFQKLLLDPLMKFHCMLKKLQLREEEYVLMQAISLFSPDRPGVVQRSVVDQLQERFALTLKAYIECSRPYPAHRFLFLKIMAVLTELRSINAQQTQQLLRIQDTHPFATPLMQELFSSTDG
# Chain of Cytochrome P450 2C19 (Homo sapiens) (P33261 whole entry, looked up): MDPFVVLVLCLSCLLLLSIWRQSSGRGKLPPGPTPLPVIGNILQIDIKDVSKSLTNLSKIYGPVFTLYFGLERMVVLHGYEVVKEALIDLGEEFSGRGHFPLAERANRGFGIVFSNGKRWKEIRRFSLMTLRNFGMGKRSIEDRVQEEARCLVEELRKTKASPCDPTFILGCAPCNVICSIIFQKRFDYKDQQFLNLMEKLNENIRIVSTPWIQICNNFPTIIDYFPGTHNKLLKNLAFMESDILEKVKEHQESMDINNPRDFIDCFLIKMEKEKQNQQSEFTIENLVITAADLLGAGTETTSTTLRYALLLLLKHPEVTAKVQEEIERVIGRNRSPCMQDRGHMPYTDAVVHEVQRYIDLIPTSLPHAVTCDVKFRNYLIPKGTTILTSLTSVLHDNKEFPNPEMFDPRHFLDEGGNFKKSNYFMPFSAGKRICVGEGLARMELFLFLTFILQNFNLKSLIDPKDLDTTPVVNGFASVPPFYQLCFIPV
# Chain of Cytochrome P450 1A2 (Homo sapiens) (P05177 whole entry, looked up): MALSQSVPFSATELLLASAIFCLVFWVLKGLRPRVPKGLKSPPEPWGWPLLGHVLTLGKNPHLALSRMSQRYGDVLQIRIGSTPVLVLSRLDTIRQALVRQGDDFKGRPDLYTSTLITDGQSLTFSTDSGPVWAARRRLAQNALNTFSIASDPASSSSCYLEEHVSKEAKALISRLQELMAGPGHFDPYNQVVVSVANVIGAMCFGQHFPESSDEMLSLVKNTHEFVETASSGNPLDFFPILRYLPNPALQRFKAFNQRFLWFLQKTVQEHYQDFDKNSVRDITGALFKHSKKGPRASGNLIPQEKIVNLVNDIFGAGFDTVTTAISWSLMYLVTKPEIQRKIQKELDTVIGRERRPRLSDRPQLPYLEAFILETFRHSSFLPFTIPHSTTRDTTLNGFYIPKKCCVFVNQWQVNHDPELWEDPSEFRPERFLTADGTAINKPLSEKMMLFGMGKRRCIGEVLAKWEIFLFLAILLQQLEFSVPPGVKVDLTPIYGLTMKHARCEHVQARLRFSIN
# Chain of Voltage-gated inwardly rectifying potassium channel KCNH2 (Homo sapiens) (Q12809 whole entry, looked up): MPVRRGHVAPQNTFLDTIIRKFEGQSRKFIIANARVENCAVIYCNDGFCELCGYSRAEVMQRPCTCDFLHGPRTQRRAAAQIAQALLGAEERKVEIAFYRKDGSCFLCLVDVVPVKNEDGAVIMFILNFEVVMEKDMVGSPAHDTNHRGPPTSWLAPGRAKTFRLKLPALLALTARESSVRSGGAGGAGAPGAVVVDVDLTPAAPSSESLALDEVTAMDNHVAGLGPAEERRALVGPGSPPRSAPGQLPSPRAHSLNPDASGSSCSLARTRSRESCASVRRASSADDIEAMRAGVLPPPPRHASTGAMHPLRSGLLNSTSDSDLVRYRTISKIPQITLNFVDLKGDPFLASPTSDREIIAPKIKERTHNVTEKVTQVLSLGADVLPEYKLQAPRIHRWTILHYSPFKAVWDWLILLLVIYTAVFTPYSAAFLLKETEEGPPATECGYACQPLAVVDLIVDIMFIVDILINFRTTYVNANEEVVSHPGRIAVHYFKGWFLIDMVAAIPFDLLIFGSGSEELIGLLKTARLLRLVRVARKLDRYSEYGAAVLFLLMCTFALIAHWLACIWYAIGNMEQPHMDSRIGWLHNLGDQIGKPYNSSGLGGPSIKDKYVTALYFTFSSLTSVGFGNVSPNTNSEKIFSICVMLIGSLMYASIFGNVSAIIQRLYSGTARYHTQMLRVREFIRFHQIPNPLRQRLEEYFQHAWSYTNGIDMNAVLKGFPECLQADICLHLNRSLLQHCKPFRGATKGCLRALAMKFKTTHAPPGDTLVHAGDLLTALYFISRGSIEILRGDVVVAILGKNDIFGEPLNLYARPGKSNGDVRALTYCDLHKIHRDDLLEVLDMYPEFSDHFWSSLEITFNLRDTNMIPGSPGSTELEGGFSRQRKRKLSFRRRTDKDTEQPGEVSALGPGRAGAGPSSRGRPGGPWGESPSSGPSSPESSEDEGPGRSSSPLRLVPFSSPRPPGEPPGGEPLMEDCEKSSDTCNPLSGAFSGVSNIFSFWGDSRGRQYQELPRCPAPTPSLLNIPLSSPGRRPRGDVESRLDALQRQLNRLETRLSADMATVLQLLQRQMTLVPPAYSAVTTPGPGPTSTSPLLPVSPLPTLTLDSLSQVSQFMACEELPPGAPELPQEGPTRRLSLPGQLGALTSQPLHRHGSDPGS
# Chain of Cytochrome P450 3A4 (Homo sapiens) (P08684 whole entry, looked up): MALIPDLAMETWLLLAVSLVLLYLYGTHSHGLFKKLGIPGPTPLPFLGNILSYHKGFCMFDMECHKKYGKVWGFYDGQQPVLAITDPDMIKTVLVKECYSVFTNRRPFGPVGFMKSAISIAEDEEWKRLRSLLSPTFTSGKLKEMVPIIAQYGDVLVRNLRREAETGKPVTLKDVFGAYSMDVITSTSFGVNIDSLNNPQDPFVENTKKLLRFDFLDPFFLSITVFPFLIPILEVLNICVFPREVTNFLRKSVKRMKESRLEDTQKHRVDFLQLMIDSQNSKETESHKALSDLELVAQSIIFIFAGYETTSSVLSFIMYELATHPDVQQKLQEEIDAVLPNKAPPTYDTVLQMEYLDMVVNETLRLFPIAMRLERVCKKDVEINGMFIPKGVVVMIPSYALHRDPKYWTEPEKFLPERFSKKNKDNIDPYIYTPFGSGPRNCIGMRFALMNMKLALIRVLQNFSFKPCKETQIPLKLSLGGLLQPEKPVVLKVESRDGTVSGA
# Chain of Cytochrome P450 2C9 (Homo sapiens) (P11712 whole entry, looked up): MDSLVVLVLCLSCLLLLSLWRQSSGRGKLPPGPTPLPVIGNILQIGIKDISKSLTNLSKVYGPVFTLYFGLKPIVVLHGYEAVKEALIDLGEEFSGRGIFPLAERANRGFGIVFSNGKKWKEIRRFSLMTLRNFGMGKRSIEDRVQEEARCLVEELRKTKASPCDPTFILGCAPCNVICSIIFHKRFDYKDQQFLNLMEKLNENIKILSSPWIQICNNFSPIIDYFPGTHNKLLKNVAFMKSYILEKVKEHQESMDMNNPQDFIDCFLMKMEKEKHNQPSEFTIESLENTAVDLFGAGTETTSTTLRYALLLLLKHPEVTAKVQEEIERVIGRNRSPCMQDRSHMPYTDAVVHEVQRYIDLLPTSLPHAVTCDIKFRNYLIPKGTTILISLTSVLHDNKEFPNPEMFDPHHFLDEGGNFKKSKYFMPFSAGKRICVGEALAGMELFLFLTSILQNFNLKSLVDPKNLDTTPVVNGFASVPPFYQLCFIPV
# Chain of Nuclear receptor subfamily 1 group I member 2 (Homo sapiens) (O75469 whole entry, looked up): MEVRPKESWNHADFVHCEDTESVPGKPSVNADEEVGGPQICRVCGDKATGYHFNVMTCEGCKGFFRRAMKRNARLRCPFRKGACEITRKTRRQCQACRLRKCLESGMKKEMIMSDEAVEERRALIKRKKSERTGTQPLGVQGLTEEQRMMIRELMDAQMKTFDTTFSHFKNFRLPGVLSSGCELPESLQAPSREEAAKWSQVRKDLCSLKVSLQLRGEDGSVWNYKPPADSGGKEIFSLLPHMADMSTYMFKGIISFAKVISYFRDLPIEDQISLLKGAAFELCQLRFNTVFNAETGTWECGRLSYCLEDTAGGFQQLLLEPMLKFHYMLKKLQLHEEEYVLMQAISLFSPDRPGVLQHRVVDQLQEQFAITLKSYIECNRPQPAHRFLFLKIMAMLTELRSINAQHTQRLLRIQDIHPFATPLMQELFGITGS
# Chain of Cytochrome P450 2D6 (Homo sapiens) (P10635 whole entry, looked up): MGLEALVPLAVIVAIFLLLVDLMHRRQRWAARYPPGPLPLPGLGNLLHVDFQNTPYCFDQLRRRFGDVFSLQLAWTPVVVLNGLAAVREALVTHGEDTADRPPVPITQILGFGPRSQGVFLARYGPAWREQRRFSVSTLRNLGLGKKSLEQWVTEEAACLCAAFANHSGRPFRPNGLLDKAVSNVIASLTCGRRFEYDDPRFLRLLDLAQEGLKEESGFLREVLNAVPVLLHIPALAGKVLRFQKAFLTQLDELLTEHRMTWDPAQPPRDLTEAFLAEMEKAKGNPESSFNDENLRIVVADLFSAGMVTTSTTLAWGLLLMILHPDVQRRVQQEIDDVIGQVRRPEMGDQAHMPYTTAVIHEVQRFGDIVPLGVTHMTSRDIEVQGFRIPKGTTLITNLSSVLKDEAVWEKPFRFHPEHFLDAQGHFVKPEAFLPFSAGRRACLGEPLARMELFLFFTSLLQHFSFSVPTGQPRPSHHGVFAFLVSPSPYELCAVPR
SMILES,Potency [1],Potency [2],Potency [3],Potency [4],Potency [5],Potency [6],Potency [7],Potency [8],Potency [9],max activation [10],Potency [11],Potency [12],Potency [13],Potency [14]
CCCCCCCCCCCCc1ccccc1O,60.3 µM (active) and 54.5 µM (active),53.8 µM (active) and 54.5 µM (active),60.3 µM (active) and 68.6 µM (active),6.03 µM (active),inactive,1.57 µM (active) and 3.17 µM (active),7.01 µM (active) and 11.2 µM (active),35.1 µM (active) and 31.7 µM (active),inactive,,,,,
N[C@@H]1CONC1=O,inactive,inactive,inactive,inactive,inactive,inactive,inactive,inactive,inactive,-2.48% (inactive),inactive,inactive,inactive,
CCCCN(CCO)CCCC,inactive,inactive,inactive,,36.4 µM (active),,,,inactive,,,,inactive,inactive
CC(N)=O,inactive,inactive,inactive,inactive,inactive,inactive,,,inactive,,,,,inactive
Oc1c(Cl)cc(Cl)cc1Sc1cc(Cl)cc(Cl)c1O,inactive,15.4 µM (active) and 62.1 µM (active) and 17.2 µM (active),inactive,,inactive,71.2 µM (active) and 79.6 µM (active) and inactive,,72.2 µM (active) and inactive,inactive,,,,inactive,15.4 µM (active)
CCCN[C@H]1CCc2nc(N)sc2C1,inactive,inactive,inactive,,,,,,inactive,-1.97% (inactive),,,,inactive
CCN(CC)C(=S)SSC(=S)N(CC)CC,611 nM (active) and 395 nM (active),137 nM (active) and 62.6 nM (active) and 376 nM (active),inactive,15.7 µM (active) and 10.6 µM (active),32.5 µM (active),,6.33 µM (active) and 4.21 µM (active) and 4.36 µM (active),31.7 µM (active) and 21.3 µM (active) and 6.45 µM (active),41 µM (active) and inactive,,,,,inactive
CCCNC(C)C(=O)Nc1ccccc1C (stereo unspecified),inactive,inactive,inactive,inactive,27.5 µM (active),inactive,inactive,inactive,inactive,-2.15% (inactive),inactive,inactive,inactive,
CCc1cc(C(C)(C)C)c(O)c(C(C)(C)C)c1,inactive,inactive,inactive,inactive and 34.4 µM (active),inactive,71.7 µM (active) and inactive,,inactive,inactive,,,,inactive,inactive
O=C(O)c1cn(-c2ccc(F)cc2)c2cc(N3CCNCC3)c(F)cc2c1=O,inactive,inactive,inactive,,inactive,inactive,inactive,inactive,inactive,-0.0913% (inactive),,,inactive,inactive
O=Cc1ccc(Cl)cc1,inactive,inactive,inactive,inactive,,,inactive,,inactive,,,,,inactive
Cc1ccnc2c1NC(=O)c1cccnc1N2C1CC1,inactive,inactive,inactive,inactive,7.4 µM (active) and inactive,inactive,inactive,33 µM (active) and inactive,inactive,-1.62% (inactive),inactive,inactive,inactive,
CC(C)(C)NCC(O)c1cc(O)cc(O)c1 (stereo unspecified),inactive,inactive,inactive,inactive,38.9 µM (active),inactive,,inactive,inactive,3.93% (inactive),inactive,inactive,,
CCN(CC)C(=O)Nc1ccc(OCC(O)CNC(C)(C)C)c(C(C)=O)c1 (stereo unspecified),inactive,inactive,inactive,inactive,,inactive,inactive,inactive,inactive,1.62% (inactive),inactive,inactive,,
C=CS(=O)(=O)O,inactive,inactive,inactive,inactive,,inactive,inactive,inactive,inactive,,,,,inactive
CC(C)(C)NC(=O)[C@@H]1CN(Cc2cccnc2)CCN1C[C@@H](O)C[C@@H](Cc1ccccc1)C(=O)N[C@H]1c2ccccc2C[C@H]1O,inactive,inactive,inactive,,,,,,inactive,4.92% (inactive),,,,inactive

SMILES,Potency [1],Potency [2],Potency [3],Potency [4],Potency [5],Potency [6],Potency [7],Potency [8],Potency [9],max activation [10],Potency [11],Potency [12],Potency [13],Potency [14]
COc1ccc(Cc2cnc(N)nc2N)cc1OC,inactive,inactive,inactive,inactive,inactive,inactive,inactive,inactive,inactive,10.3% (inactive),inactive,inactive,inactive,
BrC1CCC(Br)C(Br)CCC(Br)C(Br)CCC1Br (stereo unspecified),inactive,48.4 µM (active),60.9 µM (active),54.3 µM (active) and 46.1 µM (active),inactive,1.26 µM (active) and 1.34 µM (active),10.7 µM (active),inactive,15.4 µM (active),,,,,
Cc1scc2c1N(C(=O)CN1CCN(C)CC1)c1ccccc1NC2=O,inactive,inactive,inactive,inactive,inactive,inactive,inactive,inactive,inactive,,,,,
COC(=O)[C@H]1[C@H]2C[C@@H]3c4[nH]c5cc(OC)ccc5c4CCN3C[C@H]2C[C@@H](OC(=O)c2cc(OC)c(OC)c(OC)c2)[C@@H]1OC,inactive,30.6 µM (active) and 39.7 µM (active) and inactive,inactive,,28.2 µM (active) and 9.19 µM (active),41.1 µM (active) and inactive,,32.6 µM (active) and inactive,3.46 µM (active) and 6.34 µM (active) and 10.7 µM (active),,,,,44.5 µM (active) and inactive
NNCCc1ccccc1,inactive,inactive,inactive,27.4 µM (active) and 26.6 µM (active),2.25 µM (active) and 12.3 µM (active),6.35 µM (active) and 13.8 µM (active),25.3 µM (active) and 17.4 µM (active),11.3 µM (active) and 17.4 µM (active),inactive,,inactive,12.6 µM (active),,
CCC(CO)(CO)COCC(CC)(CO)CO,inactive,inactive,inactive,inactive,inactive,inactive,,inactive,inactive,,,,inactive,inactive
CC(COc1ccccc1)N(CCCl)Cc1ccccc1 (stereo unspecified),inactive,inactive,inactive,,570 nM (active) and 448 nM (active) and 692 nM (active),2.27 µM (active) and 2.24 µM (active) and 3.47 µM (active),28.6 µM (active) and 22.4 µM (active) and 12.3 µM (active),inactive,19.7 µM (active) and 24.5 µM (active),,,,inactive,inactive
Cc1cc(OCCOCC[N+](C)(C)Cc2ccccc2)ccc1C(C)(C)CC(C)(C)C,,43 µM (active),inactive,inactive,17.7 µM (active) and 13.8 µM (active),39.7 µM (active),62.9 µM (active),inactive,688 nM (active) and 756 nM (active),,,,,
CN1C(=O)c2ccc([N+](=O)[O-])cc2C1=O,inactive,inactive,inactive,,,70.9 µM (active),,20 µM (active),inactive,,,,,
O=C(Nc1ccccc1SSc1ccccc1NC(=O)c1ccccc1)c1ccccc1,inactive,24.5 µM (active) and 27.3 µM (active),inactive,48.8 µM (active) and 30.6 µM (active),inactive,3.19 µM (active) and 2.52 µM (active),505 nM (active) and 564 nM (active),8.01 µM (active) and 8.94 µM (active),inactive,,,,2.01 µM (active) and 5.03 µM (active),
CCN(CC)c1ccc2c(C)cc(=O)oc2c1,inactive,,inactive,54.9 µM (active) and 48.6 µM (active),inactive,40.2 µM (active) and 31.7 µM (active),inactive,2.02 µM (active) and 2.83 µM (active),inactive,,,,,
CCCCC(CC)COC(=O)CC(C(=O)OCC(CC)CCCC)S(=O)(=O)O (stereo unspecified),inactive,52.4 µM (active),inactive,5.88 µM (active) and 3.06 µM (active),inactive and 17.8 µM (active),,15.3 µM (active) and 12.6 µM (active),63.3 µM (active),inactive,,,,,
Cc1c(O)cccc1C(=O)N[C@@H](CSc1ccccc1)[C@H](O)CN1C[C@H]2CCCC[C@H]2C[C@H]1C(=O)NC(C)(C)C,66.8 µM (active),5.95 µM (active) and 10.6 µM (active),inactive,,8.71 µM (active) and 15.5 µM (active),9.77 µM (active),19.5 µM (active) and 24.5 µM (active),inactive,inactive,,,,,
C=CC(=O)OCCCCCCCC,inactive,inactive,inactive,inactive,inactive,inactive,inactive,,inactive,,,,inactive,
CC(C)(C)c1ccc(O)c(C(C)(C)C)c1,30.5 µM (active) and 54.5 µM (active),60.9 µM (active) and 54.5 µM (active),,inactive,19.9 µM (active),9.99 µM (active) and 17.8 µM (active),12.6 µM (active) and 11.2 µM (active),35.4 µM (active) and 56.4 µM (active),,,,,,
